The source of these data is PubChem BioAssay AID485367 (National Center for Advancing Translational Sciences (NCATS), 2010).

Each structure is given as a SMILES string. Hit rate of the full screen: of about 330,000 compounds, about 560 (0.17%) were called active. Not shown: some 1% with an inconclusive outcome. The entries come from a sample that favours actives as a whole. Values without a mark were called inactive. Calls come from the whole dose curve; as a rule, active = well fitted inhibition curve with a large enough effect; inconclusive = small, poorly fitted or top-dose-only effect, or effect the other way; inactive = flat fitted curve, though single readings scatter.
Potency is the fitted concentration of half-maximal effect.

Sequence of ATP-dependent 6-phosphofructokinase (Trypanosoma brucei brucei) (O15648 whole entry, looked up): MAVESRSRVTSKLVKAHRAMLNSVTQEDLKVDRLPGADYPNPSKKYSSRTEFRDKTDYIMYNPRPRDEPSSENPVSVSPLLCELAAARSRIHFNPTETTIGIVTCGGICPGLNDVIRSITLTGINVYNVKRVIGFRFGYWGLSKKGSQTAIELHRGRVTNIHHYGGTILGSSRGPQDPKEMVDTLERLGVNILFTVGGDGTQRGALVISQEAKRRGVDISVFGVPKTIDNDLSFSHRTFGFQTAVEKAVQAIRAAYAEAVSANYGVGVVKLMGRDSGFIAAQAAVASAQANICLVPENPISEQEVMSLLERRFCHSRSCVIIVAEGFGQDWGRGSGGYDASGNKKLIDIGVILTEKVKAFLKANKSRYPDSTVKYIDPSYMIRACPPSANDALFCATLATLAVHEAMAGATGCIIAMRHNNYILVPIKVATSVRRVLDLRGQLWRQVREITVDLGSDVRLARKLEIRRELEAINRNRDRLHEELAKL

This assay addresses ATP-dependent 6-phosphofructokinase (Trypanosoma brucei brucei) (UniProt O15648). In words: qHTS Assay to Find Inhibitors of T. brucei phosphofructokinase. Note: nearly all actives have a fitted effect of over 60% in size. The settings on record: T. brucei PFK, ADP-Glo luminescence; series mostly up to 57.5 µM; activity, negative = inhibition: at the top concentration. The text has this:
NIH Molecular Libraries Probe Production Network [MLPCN] NIH Chemical Genomics Center [NCGC] Grant: 1 R03 MH092153-01 PI Name: Malcolm Walkinshaw, University of Edinburgh NCGC Assay Overview: Various species of the protozoan family Trypanosomatidae are responsible for a range of serious human diseases in tropical and subtropical areas of the world. […] Many of the disorders caused by trypanosomatids are fatal if left untreated, but most currently used drugs are inefficient and toxic. […] Oxidative metabolism involving the mitochondrial tricarboxylic acid cycle and oxidative phosphorylation are repressed in these parasites, and recent RNA interference (RNAi) experiments have shown that even partial depletion of certain individual glycolytic enzymes can lead to the death of cultured parasites. One such glycolytic enzyme, phosphofructokinase (PFK), catalyzes the formation of fructose-1,6-bisphosphate (F1,6BP) and ADP from fructose-6-phosphate (F6P) and ATP, and in many metabolic circumstances makes an important contribution to the control of flux through the glycolytic pathway. As a specific glycolytic target, PFK is particularly attractive as it catalyzes the first irreversible step in glycolysis, and structural and kinetic studies have shown very substantial and essential differences from corresponding host enzymes, allowing for the discovery of parasite-selective inhibitors. The goal of this screen is to find small-molecule inhibitors of T. brucei PFK using a biochemical assay that measures PFK activity as a function of ADP production. A luminescence-based assay for T. brucei PFK activity has been developed which uses luciferase to detect production of ADP. Traditional luciferase-based nucleotide detection reagents rely on ATP production as a direct substrate for the luciferase reaction; however, PFK catalyzes the transfer of a phosphate from ATP to F6P, resulting in the net depletion of ATP. To directly measure the ADP product of the PFK reaction, we used the ADP-Glo detection kit (Promega), which utilizes two separate reactions to 1) deplete all remaining uncatalyzed ATP and 2) convert all remaining ADP to ATP, which is then detected through a traditional luciferase-coupled reaction. Compounds were screened as a concentration-titration series that ranged from 57 uM to 0.7 nM.
NCGC Assay Protocol Summary: NCGC Assay Protocol Summary: Substrate buffer was dispensed into white, solid 1536-well plates at 3uL/well in 0.1M triethanolamine (TEA) buffer, pH 8.0, containing final concentrations of 5 mM MgCl2, 0.01% Tween20, 0.5 mM fructose-6-phosphate (F6P) and 0.1mM ATP. Then, 23 nL of compounds or DMSO were delivered to each well using a pin tool. One uL T. brucei PFK (0.1M TEA, 0.01% Tween20, 0.1% bovine serum albumin (BSA) and 1.25nM PFK, final concentrations) was then dispensed, and plates were incubated at room temperature for 45 min. The luminescent detection reagent, ADP-Glo (Promega), was then added in two steps: the first reagent, ADP-Glo (which converts remaining uncatalyzed ATP), was added at 2.5uL/well and incubated for ten minutes at room temperature, and the second component, Kinase Detection reagent (which converts ADP to ATP as a substrate for luciferase-based luminescence), was added immediately after at 5uL/well, followed by one final ten minute room temperature incubation. The plates were measured on a ViewLux plate reader for luminescent signal using a clear filter with a one second exposure. The %Activity was determined from the corrected luminescence values. As no specific T. brucei PFK inhibitors have been identified in the literature, 1x (1.25nM) and 0x PFK enzyme controls (untreated) were included to normalize %Activity of identified inhibitors; 0x enzyme values corresponded to 100%Activity (full inhibition), while 1x PFK enzyme values were used to normalize 0%Activity (no inhibition). Concentration-response curves were fitted to the signals arising from the resulting luminescence. […]
In general terms: qHTS replaces the single test concentration by a dilution series.
Consider `O=C1CSC(=S)N1c1ccc(Cl)c(Cl)c1`, for which the Potency was 21.3 µM (active).

As to `C=Cn1cc[n+](CC(=O)c2ccc(OC)c(OC)c2)c1`, the “activity, negative = inhibition” value is 8.02%.

With `Cc1cc(NS(=O)(=O)c2ccc(NC(=O)C(C)Oc3cccc(C)c3C)cc2)nc(C)n1` (stereo unspecified), the “activity, negative = inhibition” value is -5.56%.

In the case of `Nn1c(SCC(=O)Nc2ccc3c(c2)CCC3)nnc1C1CC1`, the “activity, negative = inhibition” value is 2.26%.

Turning to `Cc1ccc(C(C[N+](=O)[O-])c2c(C)cc3ccccn23)cc1` (stereo unspecified), the “activity, negative = inhibition” value was -0.525%.

For `O=C(Cn1c(COc2ccccc2)nc2ccccc21)Nc1cc(Cl)c(Cl)cc1Cl`, the “activity, negative = inhibition” value is -10.8%.

Turning to `Cc1nn(Cc2ccc(F)cc2)c(C)c1NC(=O)c1cccnc1Cl`, the “activity, negative = inhibition” value is 0.406%.

Take `CCOc1cc(/C=N/n2cnnc2)c(Br)cc1O`: the “activity, negative = inhibition” value was -1.74%.

Take `CC(C)=CC(=O)Nc1nnc(-c2ccc(F)cc2)s1`: the “activity, negative = inhibition” value was -10%.

On to `CC1CCC(NC(=O)CN(C)S(=O)(=O)c2ccc3c(c2)c(=O)n(C)c(=O)n3C)CC1` (stereo unspecified), for which the “activity, negative = inhibition” value is 0.492%.

Take `O=C(COC(=O)C12CC3CC(CC(C3)C1)C2)NCc1ccco1`: the “activity, negative = inhibition” value is 3.92%.

Regarding `Cc1ccccc1NC(=O)Cc1nc(COC(=O)c2cccnc2Cl)cs1`, the “activity, negative = inhibition” value is 0.473%.

As for `O=S(=O)(NC1CCN(S(=O)(=O)c2ccc3c(c2)OCCO3)CC1)c1c(F)cccc1F`, the “activity, negative = inhibition” value is -4.77%.

Take `CCN(CC(=O)Nc1cccc(S(=O)(=O)N2CCCCC2)c1)Cc1ccccc1`: the “activity, negative = inhibition” value was 3.5%.

For `O=C(COC(=O)c1cccs1)NCc1cccs1`, the “activity, negative = inhibition” value is 0.216%.

Consider `COc1cccc(S(=O)(=O)NCc2ccc(C(=O)NCc3ccccn3)cc2)c1`, for which the “activity, negative = inhibition” value was -1.83%.

With `O=C(Nc1nnc(Cc2ccc(Cl)cc2)s1)c1cccnc1`, the “activity, negative = inhibition” value is -6.39%.

With `CCOc1cccc(/C=N/N2C(=O)CSC2=S)c1O`, the Potency is 7.57 µM (active).

As for `C/C(=N/N1CCN(Cc2cccc3ccccc23)CC1)c1cccnc1`, the “activity, negative = inhibition” value was 6.89%.

In the case of `Cc1cccc(NS(=O)(=O)c2cc(Cl)ccc2Cl)n1`, the “activity, negative = inhibition” value is -0.981%.

Turning to `Cc1ccc2c(=O)cc(C(=O)NCCc3ccc(S(N)(=O)=O)cc3)oc2c1C`, the “activity, negative = inhibition” value was 1.41%.

`CCCc1nn(C)c2c(=O)[nH]c(-c3cc(S(N)(=O)=O)ccc3OCC)nc12`: the “activity, negative = inhibition” value is 7.25%.

For the compound `Cc1[nH][nH]c(=O)c1C(c1ccc2c(c1)OCO2)c1c(C)[nH][nH]c1=O`, the Potency was 23.9 µM (active).

In the case of `COc1ccc(N2CCN(S(=O)(=O)c3ccc4c(c3)NC(=O)C(C)C(=O)N4)CC2)cc1` (stereo unspecified), the “activity, negative = inhibition” value is -3.57%.

As to `N/C(=N\OC(=O)Nc1ccc(Cl)c(Cl)c1)c1ncc(C(F)(F)F)cc1Cl`, the Potency was 13.5 µM (active).

For `CC1CCC(N2CC(=O)N(Cc3ccc4c(c3)OCO4)C(c3ccc(F)cc3)C2=O)CC1` (stereo unspecified), the “activity, negative = inhibition” value was -0.311%.

On to `O=C(COC(=O)CCC(=O)c1cccs1)NCc1ccco1`, for which the Potency is 6.75 µM (active).

Regarding `O=C(c1ccccc1)c1cc(-c2ccccn2)c(N2CCOCC2)s1`, the “activity, negative = inhibition” value is 1.02%.

In the case of `CC(C)(C)OC(=O)C[C@@H]1C/C=C\C[C@@H](CC(=O)N[C@@H](CO)Cc2ccccc2)C(=O)N2CCC[C@H]2COC1=O`, the “activity, negative = inhibition” value is -0.476%.

For the compound `CCOc1ccc(C(c2c(C)[nH][nH]c2=O)c2c(C)[nH][nH]c2=O)cc1OCC`, the “activity, negative = inhibition” value is -5.84%.

Turning to `O=C(COC(=O)c1cccc(Cl)c1)Nc1ccc2[nH]c(=O)[nH]c2c1`, the “activity, negative = inhibition” value was -4.67%.

Take `CCCCNC(=O)OCCSCCS(=O)(=O)c1ccc(Cl)cc1`: the “activity, negative = inhibition” value was -7.12%.

Take `Cc1ccc(-n2c(N)c(C(=O)N3CCOCC3)sc2=S)c(C)c1`: the “activity, negative = inhibition” value is -2.32%.

As for `NS(=O)(=O)c1ccc(NC(=S)Nc2ccc(Br)c(Cl)c2)cc1`, the Potency was 9.53 µM (active).

On to `CC1=NN(c2cccc(Cl)c2)C(=O)C12CC(C)=C(C)CS2` (stereo unspecified), for which the “activity, negative = inhibition” value is 2.05%.

`OC(CNCC1CCCO1)Cn1c2ccc(Br)cc2c2cc(Br)ccc21` (stereo unspecified): the “activity, negative = inhibition” value is -2.71%.

Consider `COc1ccc(/C=C/C(=O)c2ccc(NS(=O)(=O)c3ccc(C)cc3)cc2)cc1O`, for which the “activity, negative = inhibition” value is 9.84%.

In the case of `COc1ccccc1NS(=O)(=O)N(C)C`, the “activity, negative = inhibition” value was 0.142%.

Turning to `CCCCc1nnc(NC(=O)CS(=O)(=O)Cc2ccccc2)s1`, the “activity, negative = inhibition” value is 4.44%.

With `COc1ccc(C(=O)OCC(=O)Nc2ccc3[nH]c(=O)[nH]c3c2)c(OC)c1OC`, the Potency is 21.3 µM (active).

Consider `COc1ccc(NC(=O)Cn2cc(C(=O)c3ccncc3)c(=O)c3cc(C)ccc32)cc1Cl`, for which the “activity, negative = inhibition” value is -0.896%.

Consider `COc1cccc(CNC(=O)C2CC(=O)N(C3CCCCCCC3)C2)c1` (stereo unspecified), for which the “activity, negative = inhibition” value is 1.34%.

In the case of `Cc1ccc(C(CC(=O)O)NC(=O)c2ccc(S(=O)(=O)N3CCCC3)cc2)cc1` (stereo unspecified), the “activity, negative = inhibition” value was -3.41%.

For the compound `Cc1cc(Nc2cccc(F)c2)n2ncnc2n1`, the “activity, negative = inhibition” value is -1.14%.

For `COC(=O)c1cccc(NC(=O)CN2CCC(NC(=O)c3cc(OC)c(OC)c(OC)c3)CC2)c1`, the “activity, negative = inhibition” value is 0.362%.

For the compound `CCOc1ccc(N2C(=O)CSC2=NC#N)cc1`, the “activity, negative = inhibition” value was 1.09%.

Consider `COc1ccc(C)cc1NC(=O)CCS(=O)(=O)c1cccc2nonc12`, for which the “activity, negative = inhibition” value was 0.301%.

In the case of `CCOC(=O)c1cnc(SC)nc1Sc1ccc(Cl)cc1Cl`, the “activity, negative = inhibition” value was -2.53%.

With `O=C(NCc1ccccn1)c1ccc2nc(-c3ccco3)c(-c3ccco3)nc2c1`, the Potency was 2.13 µM (active).

For the compound `Cc1cccc(NS(=O)(=O)c2ccc(-c3cnc(C4CC4)o3)cc2)c1`, the “activity, negative = inhibition” value is -6.58%.

`O=C(NC1CCCCC1)c1ccc(CNc2c(N3CCOCC3)c(=O)c2=O)cc1`: the “activity, negative = inhibition” value was 2.59%.
